Test results as given in PubChem BioAssay AID1159580 (chemical genetic matrix, 2015).
In all, about 5,500 compounds went through this assay and about 2,000 (36%) were called active. Inconclusive results (about 18%) are left out. Cut-off read from the data, not from the text of the source: active = normalized growth mostly below about 0.91 (no sharp cut-off); inconclusive = no clear call, values can overlap the other calls; inactive = mostly above about 0.92. The list shows a part of the results.

Test: chemical genetic growth profiling, strain panel (AID 1159580);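 note: tested at 20 µM; growth read once vehicle control cultures reached saturation at 30 °C; 1 = growth at the plate median or of vehicle wells; lower values mean less growth of the strain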
Settings: growth OD

Measured: normalized growth

O=C(O)CCCCC1SCC2NC(=O)NC21 (centres undefined)
inactive: S. cerevisiae deletion strains, locus YJL187C, strain SWE1, active compounds read low 0.991 | S. cerevisiae deletion strains, locus YJR043C, strain POL32, active compounds read low 0.971 | S. cerevisiae deletion strains, locus YJR066W, strain TOR1, active compounds read low 0.983 | S. cerevisiae deletion strains, locus YKL009W, strain mrt4, active compounds read low 0.994 | S. cerevisiae deletion strains, locus YKL068W, active compounds read low 1.01 | S. cerevisiae deletion strains, locus YKL085W, strain MDH1 (second series), active compounds read low 1.01 | S. cerevisiae deletion strains, locus YKL085W, strain MDH1, active compounds read low 1.01 | S. cerevisiae deletion strains, locus YKL160W, strain elf1, active compounds read low 1 | S. cerevisiae deletion strains, locus YKL190W, strain CNB1, active compounds read low 1.03 | S. cerevisiae deletion strains, locus YKR001C, strain vps1, active compounds read low 1 | S. cerevisiae deletion strains, locus YKR026C, strain gcn3, active compounds read low 0.982 | S. cerevisiae deletion strains, locus YKR091W, strain srl3, active compounds read low 0.992 | S. cerevisiae deletion strains, locus YLL001W, strain dnm1, active compounds read low 0.989 | S. cerevisiae deletion strains, locus YLL026W, active compounds read low 0.982 | S. cerevisiae deletion strains, locus YLL041C, strain sdh2, active compounds read low 0.977 | S. cerevisiae deletion strains, locus YLR027C, strain aat2, active compounds read low 0.994 | S. cerevisiae deletion strains, locus YLR039C, strain RIC1, active compounds read low 1.06 | S. cerevisiae deletion strains, locus YLR058C, strain SHM2, active compounds read low 1.01 | S. cerevisiae deletion strains, locus YLR102C, strain apc9, active compounds read low 0.998 | S. cerevisiae deletion strains, locus YLR113W, strain HOG1, active compounds read low 0.991 | S. cerevisiae deletion strains, locus YLR221C, strain rsa3, active compounds read low 1.01 | S. cerevisiae deletion strains, locus YLR258W, strain gsy2, active compounds read low 0.995 | S. cerevisiae deletion strains, locus YLR262C, strain YPT6 (second series), active compounds read low 0.992 | S. cerevisiae deletion strains, locus YLR262C, strain YPT6, active compounds read low 1.02 | S. cerevisiae deletion strains, locus YLR268W, strain sec22, active compounds read low 0.99 | S. cerevisiae deletion strains, locus YLR320W, strain mms22, active compounds read low 0.999 | S. cerevisiae deletion strains, locus YLR330W, strain CHS5, active compounds read low 1.01 | S. cerevisiae deletion strains, locus YLR342W, strain FKS1 (second series), active compounds read low 1 | S. cerevisiae deletion strains, locus YLR342W, strain FKS1, active compounds read low 0.972 | S. cerevisiae deletion strains, locus YLR357W, strain rsc2, active compounds read low 0.962 | S. cerevisiae deletion strains, locus YLR370C, strain arc18, active compounds read low 0.998 | S. cerevisiae deletion strains, locus YLR371W, strain rom2, active compounds read low 1.02 | S. cerevisiae deletion strains, locus YLR384C, strain iki3, active compounds read low 0.985 | S. cerevisiae deletion strains, locus YLR418C, strain cdc73, active compounds read low 1.02 | S. cerevisiae deletion strains, locus YML016C, strain PPZ1, active compounds read low 1.01 | S. cerevisiae deletion strains, locus YML032C, strain rad52, active compounds read low 0.983 | S. cerevisiae deletion strains, locus YML120C, strain ndi1, active compounds read low 0.976 | S. cerevisiae deletion strains, locus YML124C, strain tub3, active compounds read low 0.996 | S. cerevisiae deletion strains, locus YMR058W, strain fet3, active compounds read low 0.984 | S. cerevisiae deletion strains, locus YMR078C, strain ctf18, active compounds read low 1.02 | S. cerevisiae deletion strains, locus YMR125W, strain sto1, active compounds read low 0.989 | S. cerevisiae deletion strains, locus YMR129W, active compounds read low 0.997 | S. cerevisiae deletion strains, locus YMR205C, strain PFK2, active compounds read low 1 | S. cerevisiae deletion strains, locus YMR223W, strain ubp8, active compounds read low 1 | S. cerevisiae deletion strains, locus YMR231W, strain pep5, active compounds read low 0.997 | S. cerevisiae deletion strains, locus YMR307W, strain GAS1, active compounds read low 1.01 | S. cerevisiae deletion strains, locus YNL067W, strain RPL9B, active compounds read low 1 | S. cerevisiae deletion strains, locus YNL071W, strain lat1, active compounds read low 0.979 | S. cerevisiae deletion strains, locus YNL183C, strain NPR1, active compounds read low 0.984 | S. cerevisiae deletion strains, locus YNL209W, strain ssb2, active compounds read low 0.995 | S. cerevisiae deletion strains, locus YNL233W, strain BNI4, active compounds read low 0.99 | S. cerevisiae deletion strains, locus YNL248C, strain rpa49, active compounds read low 0.982 | S. cerevisiae deletion strains, locus YNL250W, strain rad50, active compounds read low 1.01 | S. cerevisiae deletion strains, locus YNL271C, strain bni1, active compounds read low 0.996 | S. cerevisiae deletion strains, locus YNL298W, strain CLA4, active compounds read low 1 | S. cerevisiae deletion strains, locus YNL307C, strain MCK1, active compounds read low 0.997 | S. cerevisiae deletion strains, locus YNL322C, strain KRE1 (second series), active compounds read low 0.973 | S. cerevisiae deletion strains, locus YNR049C, strain mso1, active compounds read low 0.978 | S. cerevisiae deletion strains, locus YNR052C, strain pop2, active compounds read low 0.996 | S. cerevisiae deletion strains, locus YOL006C, strain TOP1, active compounds read low 1.09 | S. cerevisiae deletion strains, locus YOL012C, strain htz1 1.05 | S. cerevisiae deletion strains, locus YOL147C, strain pex11, active compounds read low 1 | S. cerevisiae deletion strains, locus YOR001W, strain rrp6, active compounds read low 0.987 | S. cerevisiae deletion strains, locus YOR061W, strain CKA2, active compounds read low 1 | S. cerevisiae deletion strains, locus YOR069W, strain VPS5, active compounds read low 1.01 | S. cerevisiae deletion strains, locus YOR070C, strain gyp1, active compounds read low 1 | S. cerevisiae deletion strains, locus YOR080W, strain dia2, active compounds read low 0.978 | S. cerevisiae deletion strains, locus YOR083W, strain WHI5, active compounds read low 0.992 | S. cerevisiae deletion strains, locus YOR106W, strain vam3, active compounds read low 0.975 | S. cerevisiae deletion strains, locus YOR136W, strain idh2, active compounds read low 0.986 | S. cerevisiae deletion strains, locus YOR144C, strain elg1, active compounds read low 0.988 | S. cerevisiae deletion strains, locus YOR184W, strain ser1, active compounds read low 0.956 | S. cerevisiae deletion strains, locus YOR231W, strain MKK1, active compounds read low 1.01 | S. cerevisiae deletion strains, locus YOR265W, strain rbl2, active compounds read low 1.01 | S. cerevisiae deletion strains, locus YOR270C, strain vph1, active compounds read low 1.01 | S. cerevisiae deletion strains, locus YOR290C, strain snf2, active compounds read low 0.977 | S. cerevisiae deletion strains, locus YOR316C, strain cot1, active compounds read low 1 | S. cerevisiae deletion strains, locus YPL051W, strain arl3, active compounds read low 1.01 | S. cerevisiae deletion strains, locus YPL078C, strain atp4, active compounds read low 0.955 | S. cerevisiae deletion strains, locus YPL106C, strain sse1, active compounds read low 0.994 | S. cerevisiae deletion strains, locus YPL240C, strain hsp82, active compounds read low 0.98 | S. cerevisiae deletion strains, locus YPL241C, strain CIN2, active compounds read low 1.01 | S. cerevisiae deletion strains, locus YPL256C, strain CLN2, active compounds read low 1 | S. cerevisiae deletion strains, locus YPR119W, strain clb2, active compounds read low 0.992 | S. cerevisiae deletion strains, locus YPR141C, strain kar3, active compounds read low 1.01 | S. cerevisiae deletion strains, locus YPR163C, strain tif3, active compounds read low 1.01 | S. cerevisiae deletion strains, locus YPR167C, strain met16, active compounds read low 1 | S. cerevisiae deletion strains, strain wtn01, active compounds read low 0.992 | S. cerevisiae strains, strain wild type, active compounds read low 1.01
